Percent Effect data for eight molecules are collected here from ChEMBL document CHEMBL3988442, “University of Dundee, Small-Polar-MMV Screening Library” (2021).

Holding throughout (design): scale not given: direction of the effect not stated beside the values
Assay [1] has as its target Protein translocase subunit SecA (Escherichia coli (strain K12)) (UniProt P10408). The assay is described as follows: Assay to Identify E. coli SecA ATPase Inhibitors. The note with it: 30 µM. In kind it is functional.
The target of assay [2] is T1, Ubiquitin-activating enzyme e1, putative (Leishmania donovani (strain BPK282A1)) (UniProt E9BSI1).
T1 sequence (whole entry): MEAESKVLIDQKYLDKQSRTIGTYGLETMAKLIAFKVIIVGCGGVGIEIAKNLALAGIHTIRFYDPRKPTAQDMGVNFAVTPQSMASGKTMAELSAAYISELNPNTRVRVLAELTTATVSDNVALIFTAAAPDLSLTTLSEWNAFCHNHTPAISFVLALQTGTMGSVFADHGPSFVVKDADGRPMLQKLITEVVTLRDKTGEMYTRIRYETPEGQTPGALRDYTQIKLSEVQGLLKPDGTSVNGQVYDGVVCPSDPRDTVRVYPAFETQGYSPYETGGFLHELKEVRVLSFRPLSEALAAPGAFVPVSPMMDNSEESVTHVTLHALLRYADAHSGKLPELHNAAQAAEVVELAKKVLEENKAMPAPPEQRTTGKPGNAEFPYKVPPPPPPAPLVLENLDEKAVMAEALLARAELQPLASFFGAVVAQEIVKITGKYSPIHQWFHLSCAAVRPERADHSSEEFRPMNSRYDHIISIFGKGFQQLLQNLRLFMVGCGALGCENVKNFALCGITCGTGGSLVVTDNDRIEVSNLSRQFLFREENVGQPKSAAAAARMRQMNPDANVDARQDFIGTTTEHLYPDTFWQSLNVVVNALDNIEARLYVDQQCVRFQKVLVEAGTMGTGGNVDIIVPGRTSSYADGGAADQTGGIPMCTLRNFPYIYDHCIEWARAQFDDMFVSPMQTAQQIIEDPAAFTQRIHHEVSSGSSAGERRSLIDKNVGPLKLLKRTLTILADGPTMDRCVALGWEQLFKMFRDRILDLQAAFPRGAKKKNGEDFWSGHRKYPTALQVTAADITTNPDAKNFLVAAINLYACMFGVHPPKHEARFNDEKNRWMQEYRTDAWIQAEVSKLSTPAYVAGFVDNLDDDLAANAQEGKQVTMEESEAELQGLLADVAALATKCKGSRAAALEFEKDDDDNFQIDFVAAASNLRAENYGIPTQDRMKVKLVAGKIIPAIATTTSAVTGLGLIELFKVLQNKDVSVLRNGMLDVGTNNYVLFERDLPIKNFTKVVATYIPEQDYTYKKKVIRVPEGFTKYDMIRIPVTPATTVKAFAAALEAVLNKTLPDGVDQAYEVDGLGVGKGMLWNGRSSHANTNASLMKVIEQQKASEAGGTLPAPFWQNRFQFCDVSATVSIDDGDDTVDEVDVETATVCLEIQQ
The assay is described as follows: Leishmania donovani Ubiquitin Activating Enzyme (LdE1). Type of assay: functional. To be noted: 30 µM.

For assay [3], the target named is AMP-activated protein kinase, AMPK (Homo sapiens) (UniProt P54646+O43741+P54619+Q9UGJ0+Q9Y478+Q13131+Q9UGI9). The assay is described as follows: AMP-dependent Kinase enzyme assay. An in vitro enzyme assay that detects ADP turnover that is directly proportional to AMPK activity. This uses naive AMPK that is activated during the assay with MK-8722. In kind it is functional. To be noted: 30 µM.

Assay [4] deals with Sialic acid-binding Ig-like lectin 9 (Homo sapiens) (UniProt Q9Y336). Put plainly: Hs-Siglec9 ALPHAscreen SOP 20170721. The note with it: 10 µM. Background: Bead proximity is the source of the signal in Alpha formats.
Sialic acid-binding Ig-like lectin 9 (Homo sapiens), sequence (Q9Y336 whole entry): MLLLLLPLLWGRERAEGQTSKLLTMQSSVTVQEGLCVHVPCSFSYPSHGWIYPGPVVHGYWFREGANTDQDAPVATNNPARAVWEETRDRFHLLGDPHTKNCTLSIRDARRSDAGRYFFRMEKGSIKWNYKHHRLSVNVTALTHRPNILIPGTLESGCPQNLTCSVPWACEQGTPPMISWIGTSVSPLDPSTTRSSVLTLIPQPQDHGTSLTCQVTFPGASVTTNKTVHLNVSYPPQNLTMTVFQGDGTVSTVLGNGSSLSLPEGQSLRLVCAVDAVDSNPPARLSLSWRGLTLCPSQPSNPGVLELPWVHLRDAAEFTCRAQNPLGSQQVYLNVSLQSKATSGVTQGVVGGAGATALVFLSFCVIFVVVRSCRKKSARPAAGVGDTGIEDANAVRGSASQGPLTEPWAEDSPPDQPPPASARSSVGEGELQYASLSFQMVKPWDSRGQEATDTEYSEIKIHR
Assay [5] relates to Trypanosoma cruzi. Put plainly: Trypanosoma cruzi phosphomannomutase and mannose-1-phosphate guanylyltransferase assay. To be noted: 10 µM. Type of assay: functional.
Assay [6] has as its target T2, Arginase-2, mitochondrial (Homo sapiens) (UniProt P78540).
T2 sequence (whole entry): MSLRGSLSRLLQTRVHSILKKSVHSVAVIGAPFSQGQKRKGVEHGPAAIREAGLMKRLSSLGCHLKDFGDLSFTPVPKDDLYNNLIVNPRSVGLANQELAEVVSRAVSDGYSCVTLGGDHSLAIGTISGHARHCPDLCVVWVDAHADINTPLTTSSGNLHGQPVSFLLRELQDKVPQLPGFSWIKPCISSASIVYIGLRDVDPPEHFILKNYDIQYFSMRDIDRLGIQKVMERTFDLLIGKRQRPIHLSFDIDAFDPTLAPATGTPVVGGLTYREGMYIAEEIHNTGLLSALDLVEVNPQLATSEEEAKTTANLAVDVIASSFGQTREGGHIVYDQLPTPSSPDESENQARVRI
Put plainly: in vitro enzyme assay to detect the production of urea directly proportional to the activity of Arginase II. Note: in the data most compounds retested in dose-response had high values. In kind it is functional. The note with it: 33.3 µM.

Assay [7] has as its target T3, Proteasome subunit beta (Trypanosoma cruzi) (UniProt O96673).
T3 sequence (whole entry): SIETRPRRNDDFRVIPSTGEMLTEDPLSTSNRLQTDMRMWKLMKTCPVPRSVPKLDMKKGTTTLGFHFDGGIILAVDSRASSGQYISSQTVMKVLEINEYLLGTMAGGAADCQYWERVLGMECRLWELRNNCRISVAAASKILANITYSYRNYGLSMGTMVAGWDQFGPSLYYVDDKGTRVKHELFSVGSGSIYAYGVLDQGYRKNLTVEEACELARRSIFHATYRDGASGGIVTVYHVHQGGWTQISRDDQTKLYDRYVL
Put plainly: Trypanosoma cruzi proteasome chymotrypsin-like activity (TcProtChymo) assay. Note: in the data most compounds retested in dose-response had high values. To be noted: 9.37 µM. Type of assay: functional.

The species named for assay [8] is Homo sapiens. The assay is described as follows: To identify inhibition of the IFN signalling (Jak-Stat) pathway via expression of an eGFP reporter gene under the control of an IFN-stimulated response element (ISRE) containing MxA promoter. In kind it is functional. To be noted: 30 µM. Background: A reporter such as luciferase makes a cellular process visible.
In assay [9] the target is T4, Tyrosyl-tRNA synthetase, putative (Trypanosoma cruzi (strain CL Brener)) (UniProt Q4DSP6).
T4 sequence (whole entry): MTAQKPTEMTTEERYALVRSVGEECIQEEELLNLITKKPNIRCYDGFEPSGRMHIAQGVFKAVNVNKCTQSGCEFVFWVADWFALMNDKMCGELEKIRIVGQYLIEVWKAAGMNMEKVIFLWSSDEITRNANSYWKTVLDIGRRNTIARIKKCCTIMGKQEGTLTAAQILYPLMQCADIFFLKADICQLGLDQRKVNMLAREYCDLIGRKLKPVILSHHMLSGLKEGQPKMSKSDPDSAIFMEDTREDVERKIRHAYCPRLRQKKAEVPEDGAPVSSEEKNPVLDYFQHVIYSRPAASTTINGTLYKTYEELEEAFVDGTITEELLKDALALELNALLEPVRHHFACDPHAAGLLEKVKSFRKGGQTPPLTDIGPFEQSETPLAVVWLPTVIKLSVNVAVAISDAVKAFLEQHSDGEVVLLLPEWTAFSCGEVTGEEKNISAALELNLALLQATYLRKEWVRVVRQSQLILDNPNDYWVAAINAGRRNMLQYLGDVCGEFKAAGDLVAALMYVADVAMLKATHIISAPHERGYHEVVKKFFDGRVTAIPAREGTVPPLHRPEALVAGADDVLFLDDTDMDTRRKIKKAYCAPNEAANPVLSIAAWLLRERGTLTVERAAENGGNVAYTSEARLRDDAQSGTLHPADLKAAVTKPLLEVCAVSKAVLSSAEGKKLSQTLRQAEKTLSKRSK
Put plainly: Trypanosoma cruzi tyrosyl tRNA synthetase (TcYRS) _High Tyrosine SOP. Note: in the data most compounds retested in dose-response had high values. Type of assay: functional. To be noted: 30 µM.

The target in assay [10] is T4, Tyrosyl-tRNA synthetase, putative (Trypanosoma cruzi (strain CL Brener)). The assay is described as follows: Trypanosoma cruzi tyrosyl tRNA synthetase (TcYRS) SOP. Type of assay: functional. The note with it: 30 µM.
Assay [11] has as its target Chromo domain-containing protein 1 (Saccharomyces cerevisiae (strain ATCC 204508 / S288c) (Baker's yeast)) (UniProt P32657). The assay is described as follows: ScCHD-1 Enzyme Inhibition Assay. Note: in the data most compounds retested in dose-response had high values. In kind it is functional. To be noted: 30 µM.

Molecules are shown by their SMILES. For some of these results: Entries with a potency or affinity are not part of this list.

Chromo domain-containing protein 1 (Saccharomyces cerevisiae (strain ATCC 204508 / S288c) (Baker's yeast)), sequence (P32657 whole entry, the tested form may be a part): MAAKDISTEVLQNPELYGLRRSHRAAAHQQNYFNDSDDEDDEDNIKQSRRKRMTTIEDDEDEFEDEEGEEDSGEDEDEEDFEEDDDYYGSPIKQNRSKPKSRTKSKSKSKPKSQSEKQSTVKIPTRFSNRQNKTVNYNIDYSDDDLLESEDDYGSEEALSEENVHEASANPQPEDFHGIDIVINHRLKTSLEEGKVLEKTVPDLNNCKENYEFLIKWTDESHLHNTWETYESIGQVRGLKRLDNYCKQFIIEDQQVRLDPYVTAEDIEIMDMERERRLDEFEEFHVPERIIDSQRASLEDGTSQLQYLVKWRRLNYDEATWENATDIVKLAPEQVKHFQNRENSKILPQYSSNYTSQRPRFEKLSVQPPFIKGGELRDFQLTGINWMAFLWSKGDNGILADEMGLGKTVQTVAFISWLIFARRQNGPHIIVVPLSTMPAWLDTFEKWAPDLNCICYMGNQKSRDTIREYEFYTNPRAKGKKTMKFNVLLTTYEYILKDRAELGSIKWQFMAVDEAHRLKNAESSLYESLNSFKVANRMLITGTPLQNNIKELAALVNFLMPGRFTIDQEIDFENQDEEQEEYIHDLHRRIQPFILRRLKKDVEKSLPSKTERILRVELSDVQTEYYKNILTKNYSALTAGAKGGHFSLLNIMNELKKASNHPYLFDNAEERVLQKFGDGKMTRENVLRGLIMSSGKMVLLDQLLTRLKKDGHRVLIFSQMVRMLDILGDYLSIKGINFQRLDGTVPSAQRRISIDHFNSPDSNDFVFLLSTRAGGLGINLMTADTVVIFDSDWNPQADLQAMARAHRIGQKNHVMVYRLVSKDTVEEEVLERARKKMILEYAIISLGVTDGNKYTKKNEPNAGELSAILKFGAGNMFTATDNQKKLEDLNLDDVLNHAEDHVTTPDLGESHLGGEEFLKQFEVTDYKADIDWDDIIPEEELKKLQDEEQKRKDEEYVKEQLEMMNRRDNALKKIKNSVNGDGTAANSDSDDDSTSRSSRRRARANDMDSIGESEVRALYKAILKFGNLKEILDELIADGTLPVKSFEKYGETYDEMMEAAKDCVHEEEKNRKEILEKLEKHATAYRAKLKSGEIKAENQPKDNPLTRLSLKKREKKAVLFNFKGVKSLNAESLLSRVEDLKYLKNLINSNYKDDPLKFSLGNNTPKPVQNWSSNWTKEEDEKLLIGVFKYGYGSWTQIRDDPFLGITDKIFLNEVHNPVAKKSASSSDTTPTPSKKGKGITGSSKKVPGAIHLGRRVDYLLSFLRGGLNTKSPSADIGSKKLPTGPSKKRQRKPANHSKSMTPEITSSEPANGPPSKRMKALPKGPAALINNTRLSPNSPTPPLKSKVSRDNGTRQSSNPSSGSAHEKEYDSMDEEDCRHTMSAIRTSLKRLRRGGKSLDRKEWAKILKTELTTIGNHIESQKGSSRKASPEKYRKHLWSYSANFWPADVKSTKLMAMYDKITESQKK
Protein translocase subunit SecA (Escherichia coli (strain K12)), sequence (P10408 whole entry): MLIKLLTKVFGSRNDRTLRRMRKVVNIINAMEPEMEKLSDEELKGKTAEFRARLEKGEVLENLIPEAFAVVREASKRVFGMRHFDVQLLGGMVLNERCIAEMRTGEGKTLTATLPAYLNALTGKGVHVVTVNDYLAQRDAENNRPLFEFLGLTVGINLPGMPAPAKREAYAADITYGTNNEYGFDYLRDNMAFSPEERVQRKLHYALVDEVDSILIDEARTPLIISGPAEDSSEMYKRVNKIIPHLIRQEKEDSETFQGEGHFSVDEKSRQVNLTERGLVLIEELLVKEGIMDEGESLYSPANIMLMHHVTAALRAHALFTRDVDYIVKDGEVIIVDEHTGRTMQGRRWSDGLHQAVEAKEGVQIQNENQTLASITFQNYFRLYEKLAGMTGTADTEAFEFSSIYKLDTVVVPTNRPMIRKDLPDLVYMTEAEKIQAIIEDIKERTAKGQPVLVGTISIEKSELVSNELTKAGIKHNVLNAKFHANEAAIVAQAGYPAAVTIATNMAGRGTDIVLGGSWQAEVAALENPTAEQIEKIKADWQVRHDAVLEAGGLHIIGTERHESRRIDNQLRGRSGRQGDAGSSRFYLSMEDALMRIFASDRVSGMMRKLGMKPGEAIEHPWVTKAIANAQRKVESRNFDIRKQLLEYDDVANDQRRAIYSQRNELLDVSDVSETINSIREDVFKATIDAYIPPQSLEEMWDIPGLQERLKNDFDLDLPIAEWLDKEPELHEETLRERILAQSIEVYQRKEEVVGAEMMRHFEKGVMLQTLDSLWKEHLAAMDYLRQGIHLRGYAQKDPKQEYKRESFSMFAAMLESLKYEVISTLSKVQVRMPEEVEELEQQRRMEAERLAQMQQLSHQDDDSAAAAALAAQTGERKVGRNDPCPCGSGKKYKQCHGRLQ

Regarding `Cc1scc(C(=O)N2CCC3(CC(=O)NC3=O)C2)c1-c1ccccc1` (stereo not drawn), the Percent Effect in [1] was -2.27%; in [2], 5.41%; in assay [3], 3.06%; in assay [4], 1.45%; in assay [5], 1.35%; in assay [6], 2.86%. For the same molecule, the Percent Effect in [7] is 12.2%; in assay [8], 0.902%; in assay [9], 8.99%; in [10] it was 9.76%; in assay [11] it was -5.21%.
As to `COc1c(CNCCNC(=O)Cc2ccc(F)cc2)c(C)nn1C`, the Percent Effect in assay [1] was -1.17%; in assay [2], 13.5%; in assay [3], 1.18%; in assay [4], -2.01%; in assay [5], -7.52%; in assay [6], -4.99%. The Percent Effect was 13.1% in assay [7]; 12.1% in assay [8]; 1.98% in [9]; -18.3% in assay [10]; -8.36% in [11].
Consider `Cn1cc(NS(=O)(=O)c2ccc(OC(F)(F)F)cc2)ccc1=O`, for which the Percent Effect is -4.62% in assay [1]; 7.59% in assay [2]; -136% in assay [3]; -4.96% in assay [4]; -9.73% in [5]; -1.9% in [6]. In addition, the Percent Effect is 0.246% in [7]; 62.5% in assay [8]; 0.493% in assay [9]; 8.86% in assay [10]; -4.48% in assay [11].
Take `Cc1cnn(Cc2cc(F)ccc2F)c1NC(=O)NC1CC1`: the Percent Effect is -4.44% in assay [1]; 16% in assay [2]; -4.15% in assay [3]; 41.4% in assay [4]; 5.94% in assay [5]; 29.7% in [6]. The Percent Effect is 15.5% in [7]; 10.9% in assay [8]; -16.9% in assay [9]; 21% in assay [10]; -4.35% in assay [11].
Consider `Cc1ccc2c(c1)C1(CCNCC1)CN2C(=O)CN(C)C`, for which the Percent Effect in [1] is -3.67%; in [2], 10.8%; in [3], 5.31%; in [4] it was -2.86%; in assay [5], -7.14%; in assay [6], 1.59%. For the same molecule, the Percent Effect in [7] is 15.7%; in assay [8], 14.1%; in assay [9] it was 5.41%; in [10], 12.8%; in [11], -2.47%.
In the case of `COc1cc2nc3n(c(=O)c2cc1OC)CCN(C(C)=O)CC3`, the Percent Effect in assay [1] was -1.86%; in [2], 4.05%; in assay [3] it was 9.32%; in [4], 3.01%; in assay [5], 0.593%; in [6] it was -1.16%. The Percent Effect in [7] was 5.62%; in [8] it was 11.5%; in [9] it was 1.07%; in assay [10], 11.7%; in assay [11], -1.39%.
`Cc1cc(CN2CCOCS2(=O)=O)ccc1F`: the Percent Effect was 2.12% in assay [1]; 5.41% in assay [2]; -2.01% in [3]; 3.16% in assay [4]; -5.21% in assay [5]; 4.29% in assay [6]. The Percent Effect in [7] was 16.4%; in assay [8], 9.21%; in [9], 4.76%; in [10], 4.88%; in assay [11], -2.56%.
As to `CCc1nnc(CN(C)c2nc(C3CCCC3)nc3c2cnn3C)o1`, the Percent Effect in assay [1] is -4.33%; in [2], 4.17%; in assay [3], 7.51%; in [4] it was 2.48%; in assay [5], 3.79%; in [6] it was 2.65%. In addition, the Percent Effect in assay [7] was 10.5%; in assay [8] it was 7.5%; in assay [9], 1.05%; in [10], 7.69%; in assay [11], -2.84%.
